The text below walks through data of PubChem BioAssay.

The source made the active and inactive calls.

The target in one assay is Albumin (Bos taurus) (UniProt P02769). In words: compounds binding labelled BSA control protein – biochemical, small-molecule microarray, Alexa647 label, 635/667 nm fluorescence, artefact control for SMM control protein annotation, profiling panel (AID 1118).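 Note: score merges 667 nm emission intensity and signal-to-noise per printed compound spot.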 The settings on record: BSA-A647 binding, fluorescence 635 nm, higher = more signal.
Sequence of Albumin (Bos taurus) (P02769 whole entry, looked up): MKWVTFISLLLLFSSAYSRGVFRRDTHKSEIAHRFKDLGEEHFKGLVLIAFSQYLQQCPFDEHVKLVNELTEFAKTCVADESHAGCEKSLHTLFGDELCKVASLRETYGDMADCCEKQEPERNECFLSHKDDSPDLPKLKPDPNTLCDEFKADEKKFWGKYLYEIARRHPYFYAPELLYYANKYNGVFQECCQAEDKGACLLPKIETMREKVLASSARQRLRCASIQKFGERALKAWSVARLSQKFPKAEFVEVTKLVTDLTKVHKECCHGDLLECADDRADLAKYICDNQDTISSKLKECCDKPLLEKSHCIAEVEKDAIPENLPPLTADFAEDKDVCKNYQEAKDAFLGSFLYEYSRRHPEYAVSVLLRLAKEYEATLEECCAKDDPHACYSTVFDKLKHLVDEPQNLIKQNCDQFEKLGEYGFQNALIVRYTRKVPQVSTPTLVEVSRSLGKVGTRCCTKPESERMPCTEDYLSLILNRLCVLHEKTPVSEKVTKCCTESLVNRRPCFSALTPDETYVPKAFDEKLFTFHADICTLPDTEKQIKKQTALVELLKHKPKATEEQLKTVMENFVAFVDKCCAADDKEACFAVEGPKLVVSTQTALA
The nature of assay [1]: probe aXIP binding to arrayed compounds – biochemical, NeuroSMM set, 635/667 nm fluorescence, primary screen (AID 1119).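 Note: probe is the protein aXip251-270 applied at 1 µg/mL to compound-printed slides; binding of probe to printed compounds measured as 667 nm fluorescence plus signal to noise.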 The settings on record: small-molecule microarray, higher = more signal, called active from +8 up or from −8 down.
Assay [2] in a line: probe aNOTCH3 binding on compound microarray – biochemical, small-molecule microarray, 635/667 nm fluorescence, primary screen (AID 1120).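 Note: probe is a biotin-tagged antibody raised against NOTCH3 rather than NOTCH3 protein; score merges spot fluorescence near 667 nm with spot signal to noise.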 The settings on record: higher = more signal.
Assay [3] can be described thus: probe aNOTCH2 binding on compound microarray – biochemical, small-molecule microarray, 635/667 nm fluorescence, primary screen (AID 1121).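 Note: score merges feature fluorescence read at 667 nm with its signal to noise.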 The settings on record: higher = more signal.
Assay [4] deals with Carbonic anhydrase 2 (Homo sapiens) (UniProt P00918). The assay can be described thus: compounds binding carbonic anhydrase 2 – biochemical, small-molecule microarray, Alexa647-labelled CAII, profiling panel (AID 1122). The settings on record: CAII-A647 binding fluorescence, higher = more signal.
The nature of assay [5]: COS7 lysate on small-molecule microarray, probe aHis, 635 nm (AID 1123).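 Note: z-score combines 667nm fluorescence intensity with signal-to-noise per printed compound spot.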 The settings on record: COS7 cell lysate, fluorescence, higher = more signal.
Assay [6] is described as follows: probe aLAP1 signal on lysate-treated microarray – cell lysate, small-molecule microarray, COS7 lysate, primary screen (AID 1124).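 Note: lysate comes from COS7 cells expressing LAP1 and is applied at 0.3 µg/mL; score merges spot fluorescence near 667 nm with signal-to-noise over triplicate slides.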 The settings on record: probe aLAP1, fluorescence, higher = more signal.
A further assay relates to Sam68 (KHDRBS1). In words: compounds binding KHDRBS1 protein – biochemical, small-molecule microarray, 635 nm fluorescence, primary screen (AID 1125).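 Note: score merges 667 nm channel intensity with signal to noise over triplicate slides.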 The settings on record: higher = more signal.
Assay [7] relates to Chordin-like protein 2 (CHRDL2). The assay can be described thus: compounds binding chordin-like 2 – biochemical, small-molecule microarray, 635 nm fluorescence, primary screen (AID 1126).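 Note: printed compound slides probed with Chrdl2 protein at 4 µg/mL for 1 h at 4 C; score merges 667 nm emission intensity with signal to noise over three replicate slides.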 The settings on record: fluorescence 635 nm, higher = more signal.
For assay [8], the target named is Concanavalin-A (Canavalia ensiformis) (UniProt P02866). The assay can be described thus: compounds binding concanavalin A lectin – biochemical, small-molecule microarray, Alexa647 label, 635 nm, artefact control for SMM control protein annotation, primary screen (AID 1127).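 Note: z combines 667 nm emission intensity with signal-to-noise across three replicate slides.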 The settings on record: ConA-A647 binding fluorescence, higher = more signal.
Sequence of Concanavalin-A (Canavalia ensiformis) (P02866 whole entry, looked up): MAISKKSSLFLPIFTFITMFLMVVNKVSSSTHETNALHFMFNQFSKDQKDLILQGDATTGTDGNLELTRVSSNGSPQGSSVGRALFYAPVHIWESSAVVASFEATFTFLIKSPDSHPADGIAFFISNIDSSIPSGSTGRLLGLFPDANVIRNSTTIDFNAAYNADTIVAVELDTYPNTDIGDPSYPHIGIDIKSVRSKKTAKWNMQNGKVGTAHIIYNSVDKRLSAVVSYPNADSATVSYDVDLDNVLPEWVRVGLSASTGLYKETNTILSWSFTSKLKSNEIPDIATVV
A short description of assay [9]: compounds binding Alexa647 anti-His antibody – biochemical, small-molecule microarray, 635 nm fluorescence, artefact control for SMM control protein annotation, primary screen (AID 1128).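 Note: score merges feature fluorescence with signal-to-noise for each printed compound spot.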 The settings on record: higher = more signal.
Assay [10] relates to Human papillomavirus type 1a E7 protein (residues 1-88). The assay can be described thus: HPV1a E7 small-molecule binders, primary screen, biochemical, small-molecule microarray, residues 1-88, 635 nm (AID 1129). The settings on record: small-molecule microarray binding, fluorescence 635 nm; higher = more signal.
Assay [11] deals with Focal adhesion kinase 1 (Homo sapiens) (UniProt Q05397). In words: PTK2 protein binding on printed compound slides – biochemical, small-molecule microarray, 635/667 nm fluorescence, BSA, DTT, primary screen (AID 1130).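 Note: composite of spot emission at 667 nm and signal to noise over triplicate slides.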 The settings on record: 635 nm fluorescence, higher = more signal.
Sequence of Focal adhesion kinase 1 (Homo sapiens) (Q05397 whole entry, looked up): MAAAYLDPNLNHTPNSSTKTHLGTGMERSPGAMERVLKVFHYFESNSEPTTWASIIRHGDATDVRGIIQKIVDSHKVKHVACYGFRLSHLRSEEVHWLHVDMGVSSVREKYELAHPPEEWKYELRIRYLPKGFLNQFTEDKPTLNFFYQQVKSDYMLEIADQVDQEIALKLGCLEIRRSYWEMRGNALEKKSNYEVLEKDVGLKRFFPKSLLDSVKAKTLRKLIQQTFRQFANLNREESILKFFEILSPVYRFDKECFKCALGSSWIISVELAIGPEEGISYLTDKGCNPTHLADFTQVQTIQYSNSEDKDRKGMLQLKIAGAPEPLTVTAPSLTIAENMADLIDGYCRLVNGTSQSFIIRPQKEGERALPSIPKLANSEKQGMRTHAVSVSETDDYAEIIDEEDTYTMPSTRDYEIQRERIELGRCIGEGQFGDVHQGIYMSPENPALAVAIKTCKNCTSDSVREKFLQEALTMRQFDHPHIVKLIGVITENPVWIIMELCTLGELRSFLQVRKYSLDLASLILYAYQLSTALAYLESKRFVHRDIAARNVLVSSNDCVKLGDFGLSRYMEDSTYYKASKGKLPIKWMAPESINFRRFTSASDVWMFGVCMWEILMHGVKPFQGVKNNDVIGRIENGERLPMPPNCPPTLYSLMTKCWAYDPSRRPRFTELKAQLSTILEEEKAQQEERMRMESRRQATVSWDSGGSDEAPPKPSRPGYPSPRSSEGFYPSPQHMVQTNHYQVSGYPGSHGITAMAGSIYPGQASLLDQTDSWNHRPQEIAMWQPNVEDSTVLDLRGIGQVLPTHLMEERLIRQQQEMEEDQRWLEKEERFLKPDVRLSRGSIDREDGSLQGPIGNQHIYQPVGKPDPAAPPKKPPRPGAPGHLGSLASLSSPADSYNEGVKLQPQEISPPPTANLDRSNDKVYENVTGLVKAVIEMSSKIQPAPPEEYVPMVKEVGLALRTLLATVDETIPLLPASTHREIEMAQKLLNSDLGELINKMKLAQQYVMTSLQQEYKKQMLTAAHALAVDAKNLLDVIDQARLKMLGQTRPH
The test system of assay [12] is Fibrinogen (Alexa647-labelled). In words: Alexa647-fibrinogen binding to printed small molecules – biochemical, small-molecule microarray, 635/667 nm fluorescence, artefact control for SMM control-protein annotation, profiling panel (AID 1131).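 Note: z-score merges 667 nm fluorescence with per-spot signal-to-noise over triplicate slides.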 The settings on record: fibrinogen-A647 binding fluorescence, higher = more signal.
Assay [13] deals with Follistatin (Homo sapiens) (UniProt P19883). In words: FST protein binding to printed compounds – biochemical, small-molecule microarray, 635/667 nm fluorescence, primary screen (AID 1132). The settings on record: 635 nm fluorescence, higher = more signal.
Sequence of Follistatin (Homo sapiens) (P19883 whole entry, looked up): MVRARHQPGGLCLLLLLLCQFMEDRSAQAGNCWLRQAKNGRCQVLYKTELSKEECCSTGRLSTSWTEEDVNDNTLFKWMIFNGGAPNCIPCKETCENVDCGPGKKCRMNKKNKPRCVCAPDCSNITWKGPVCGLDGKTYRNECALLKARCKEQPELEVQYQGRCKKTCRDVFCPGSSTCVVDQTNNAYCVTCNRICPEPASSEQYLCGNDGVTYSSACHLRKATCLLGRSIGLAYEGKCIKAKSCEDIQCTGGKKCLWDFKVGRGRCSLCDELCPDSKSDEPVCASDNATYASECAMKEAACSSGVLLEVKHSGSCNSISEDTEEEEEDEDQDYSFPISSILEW
For assay [14], the target named is Fibroblast growth factor 2 (Homo sapiens) (UniProt P09038). The assay can be described thus: basic fibroblast growth factor binding to printed compounds – biochemical, small-molecule microarray, 635/667 nm fluorescence, primary screen (AID 1133). The settings on record: FGF2, fluorescence 635/667, higher = more signal.
Sequence of Fibroblast growth factor 2 (Homo sapiens) (P09038 whole entry, looked up): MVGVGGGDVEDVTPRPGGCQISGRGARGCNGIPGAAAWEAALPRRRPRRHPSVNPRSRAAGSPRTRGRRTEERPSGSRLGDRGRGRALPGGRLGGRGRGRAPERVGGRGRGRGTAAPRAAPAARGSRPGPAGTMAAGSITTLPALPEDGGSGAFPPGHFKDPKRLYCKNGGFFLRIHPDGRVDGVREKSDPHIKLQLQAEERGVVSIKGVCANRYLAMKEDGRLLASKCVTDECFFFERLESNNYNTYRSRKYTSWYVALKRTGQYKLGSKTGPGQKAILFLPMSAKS
The nature of assay [15]: JC-1 mitochondrial potential readout, lung cancer cells – cell-based, A549, JC-1 fluorescence, basal, 24 h, 100 nL, profiling panel (AID 1138).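 Note: A549 lung adenocarcinoma cells under basal conditions with no added stimulus; test concentration not given here.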 The settings on record: higher = more signal.
For another assay, the system named is Lefty1. The assay can be described thus: Lefty1 protein binding to printed compounds – biochemical, small-molecule microarray, 635/667 nm fluorescence, primary screen (AID 1139). The settings on record: fluorescence 635/667, higher = more signal.
Assay [16] deals with wheat germ agglutinin (Triticum aestivum), Alexa647-labelled. In words: Alexa647-WGA lectin binding to printed small molecules – biochemical, small-molecule microarray, 635/667 nm fluorescence, artefact control for SMM control-protein annotation, profiling panel (AID 1140).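 Note: score merges 667 nm feature emission with signal to noise over triplicate slides.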 The settings on record: WGA-A647 binding, 635 nm fluorescence, higher = more signal.
In assay [17] the target is Luciferin 4-monooxygenase (Photinus pyralis) (UniProt P08659). In words: inhibition of purified Photinus pyralis luciferase – biochemical, luminescence, purified enzyme, 2006 set, primary screen (AID 1141).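 Note: cell-free assay with purified firefly luciferase at 100 ng per well in PBS; test concentration not given here.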 The settings on record: purified firefly luciferase, SteadyGlo luminescence, 30 min; higher = more signal, called active from +8 up or from −8 down.
Sequence of Luciferin 4-monooxygenase (Photinus pyralis) (P08659 whole entry, looked up): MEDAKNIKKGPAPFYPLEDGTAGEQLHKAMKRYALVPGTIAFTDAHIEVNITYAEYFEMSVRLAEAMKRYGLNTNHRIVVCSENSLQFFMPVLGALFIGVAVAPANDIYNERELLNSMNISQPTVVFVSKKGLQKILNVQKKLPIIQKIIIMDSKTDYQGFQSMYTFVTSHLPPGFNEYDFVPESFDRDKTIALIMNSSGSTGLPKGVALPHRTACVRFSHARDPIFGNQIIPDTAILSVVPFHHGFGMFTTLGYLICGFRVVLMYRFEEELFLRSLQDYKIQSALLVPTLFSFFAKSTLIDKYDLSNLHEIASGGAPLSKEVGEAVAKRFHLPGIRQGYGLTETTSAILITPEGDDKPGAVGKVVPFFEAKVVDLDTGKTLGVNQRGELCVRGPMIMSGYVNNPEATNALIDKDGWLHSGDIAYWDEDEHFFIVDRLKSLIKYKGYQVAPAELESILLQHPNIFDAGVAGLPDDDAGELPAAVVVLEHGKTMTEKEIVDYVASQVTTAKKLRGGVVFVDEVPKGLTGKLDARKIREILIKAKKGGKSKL

Take `O=C1O[C@H](c2ccccc2)[C@H](c2ccccc2)N2[C@H]1[C@@H](C(=O)NC[C@H](O)c1ccccc1)[C@]1(C(=O)Nc3ccc(C#CC4(O)CCCCCC4)cc31)[C@H]2c1ccc(O)cc1`: the composite z-score with Albumin (Bos taurus) was 0.647; in assay [2] it was 0.246; in assay [3], -0.0404; in assay [4], 0.359; in assay [5], 0.892; in assay [6], 1.07. The composite z-score in the assay with Sam68 (KHDRBS1) stood at 1.33; in assay [7] it was 0.233; in assay [8], 1.12; in assay [9], 1.23; in [10], 0.843; in assay [11], 0.333. For the same molecule, the composite z-score was 0.574 in assay [12]; 1.31 in [13]; 1.01 in assay [14]; 0.873 in the assay on Lefty1; 0.588 in [16]. The composite Z-score in assay [1] was 0.601 (inactive). Also, the z-score in assay [15] was -0.105; in [17], -1.56 (inactive).

Regarding `COc1ccc([Si](C)(C)[C@H]2[C@H](CC(=O)N(CCO)Cc3ccccc3)O[C@@]3(C(=O)N(Cc4ccc(N5CCC5=O)cc4)c4ccccc43)[C@@H]2C)cc1`, the composite z-score with Albumin (Bos taurus) is 0.101; in assay [2] it was -0.219; in [3] it was -0.141; in assay [4] it was 0.339; in assay [5], 0.888; in [6], 0.371. The composite z-score was -0.114 in the assay on Sam68 (KHDRBS1); 0.286 in [7]; 0.385 in assay [8]; 0.122 in assay [9]; -0.178 in [10]; 0.13 in [11]. Besides, the composite z-score in [12] is 0.158; in assay [13], 0.41; in assay [14] it was 0.11; in the assay on Lefty1, -0.143; in assay [16], 0.429. Also, the composite Z-score in assay [1] is 0.506 (inactive). The z-score was 0.0735 in assay [15] and -1.23 (inactive) in assay [17].

In the case of `C=CCN1C(=O)[C@@]2(O[C@@H](CCO)[C@H]([Si](C)(C)c3ccc(OC)cc3)[C@H]2C)c2cc(N3C(=O)c4cccc5cccc3c45)ccc21`, the composite z-score with Albumin (Bos taurus) is 0.691; in [2], 0.0425; in assay [3] it was -0.0956; in [4], 0.355; in assay [5], 0.964; in [6], 1.13. The composite z-score with Sam68 (KHDRBS1) is 0.897; in assay [7] it was -0.487; in assay [8], 1.06; in assay [9], 2.09; in assay [10], 1; in [11], 0.617. For the same molecule, the composite z-score in [12] is 0.302; in assay [13], -0.233; in assay [14], -0.145; in the assay on Lefty1, -0.272; in assay [16], 0.525. In addition, the composite Z-score in [1] was -0.159 (inactive). For the same molecule, the values for the z-score in assay [15] and in assay [17] were -0.456 and -1.53 (inactive), respectively.

In the case of `C[N+](C)(C)CCCC[C@@H]1NC(=O)[C@@H]2C[C@H](C(=O)NCCCCCNC(=O)CS)[C@H](c3ccc(O)cc3)N2C1=O`, the composite z-score with Albumin (Bos taurus) was -0.172; in assay [2], -0.152; in assay [3], -0.179; in [4], 0.728; in assay [5], 1.05; in assay [6], 0.453. Moreover, the composite z-score in the assay with Sam68 (KHDRBS1) was 0.245; in assay [7], -0.479; in assay [8] it was 1.12; in [9], 1.6; in assay [10] it was 0.076; in assay [11], -0.0206. The composite z-score in assay [12] amounted to 0.141; in assay [13], 1.46; in [14] it was 1.19; in the assay with Lefty1, 1.02; in assay [16] it was 0.477. Besides, in assay [1], the composite Z-score was -0.419 (inactive). For the same molecule, the z-score in assay [15] is 1.52; in assay [17] it was -0.703 (inactive).

With `[N-]=[N+]=Nc1ccccc1[C@H]1OC(c2ccc(OCCCO)cc2)=N[C@@]1(Cc1ccccc1)C(N)=O`, the composite z-score came to 0.869 with Albumin (Bos taurus); 0.416 in assay [2]; 0.0521 in assay [3]; 0.623 in [4]; 0.798 in [5]; 0.577 in assay [6]. Besides, the composite z-score was 1.31 in the assay with Sam68 (KHDRBS1); -0.751 in assay [7]; 1.16 in assay [8]; 2.59 in assay [9]; 1.21 in assay [10]; 0.0957 in [11]. For the same molecule, the composite z-score in assay [12] is 0.997; in assay [13], 1.32; in [14], 0.479; in the assay with Lefty1, 0.97; in assay [16] it was 1.37. In [1], the composite Z-score is 0.382 (inactive). The z-score is 1.5 in [15] and -12.6 (active) in assay [17].
